# Screens deposited in PubChem BioAssay by National Center for Advancing Translational Sciences (NCATS).
# Most compounds without a hit are left out; they make up all but 2.6% or so of the library.
# GLP1R ag – GLP-1 receptor (human) agonism; AID 624172; Potency, µM (doses to about 45.6 µM), for inactives: top-dose activation, most hits filed as activators; 380,000 compounds, 0.007% hits; P43220; HEK293 GLP-1R CRE-luciferase, luminescence, 4-6 h; cells express a hypersensitive GLP-1R form; note: % of control where 0% means no effect
# Target sequence (P43220 whole entry, looked up): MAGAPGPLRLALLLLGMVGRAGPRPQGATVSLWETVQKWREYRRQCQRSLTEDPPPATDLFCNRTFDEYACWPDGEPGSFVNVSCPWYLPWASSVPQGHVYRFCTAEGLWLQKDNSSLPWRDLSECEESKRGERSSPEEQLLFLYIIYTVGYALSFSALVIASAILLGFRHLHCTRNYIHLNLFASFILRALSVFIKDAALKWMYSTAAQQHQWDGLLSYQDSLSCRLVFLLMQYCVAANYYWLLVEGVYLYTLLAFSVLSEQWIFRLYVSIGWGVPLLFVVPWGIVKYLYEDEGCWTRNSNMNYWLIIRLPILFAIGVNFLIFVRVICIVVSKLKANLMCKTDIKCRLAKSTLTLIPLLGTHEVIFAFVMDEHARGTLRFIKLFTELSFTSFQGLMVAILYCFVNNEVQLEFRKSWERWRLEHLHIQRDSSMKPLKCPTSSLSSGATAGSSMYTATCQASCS
# GLP-1R inv ag – GLP-1 receptor (human) inverse agonism; Potency, µM (titrated, usually from 38.3 µM), for the others: top-dose activity change, negative = inhibition, most hits filed as inhibitors; HEK293 GLP-1R CRE-luciferase, luminescence, 24 h; GLP-1R form is constitutively active; P43220; 410,000 compounds, 1.6% hits; note: % is set by controls: 0 for no effect and ±100 for the full control effect; nearly all actives have a fitted effect of over 55% in size
#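 HEK293 cells stably co-expressing constitutively active GLP-1R and a cAMP-responsive luciferase reporter were seeded in DMEM with 10% Nu serum, given compounds after 12 h, and incubated 24 h at 37 deg C. Luminescence was then read.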
# BRCA1 expr act – BRCA1 expression activation | AID 624202 | Potency, µM (series often up to 46.1 µM), for the others: top-dose activation, hits mostly activators | 380,000 compounds, 1.1% hits | MCF7-BRCA1-FFLuc reporter, luminescence, 48 h; response scale: scaled: vehicle 0%, 10 µM genistein 100%; note: nearly all actives have a fitted effect of over 80% in size
#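 Luminescence from a BRCA1-driven firefly luciferase in MCF7 cells was the read-out, taken 15 min after substrate addition following 48 h compound exposure at 37 °C. Data were normalized to a 10 microM genistein control and DMSO vehicle.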
# HEK293 tox – cytotoxic in the GLP-1 receptor inverse agonist counter-screen; HEK293 cAMP-luciferase reporter cells, luminescence, 24 h; Potency, µM (top dose mostly 38.3 µM), for the others: at the top dose activity change, negative = inhibition, most hits filed as inhibitors; 410,000 compounds, 0.13% hits; AID 624418;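 note: loss of luciferase light is scored as toxicity; % is set by controls: 0 for no effect and ±100 for the full control effect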
#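 Here, cytotoxicity is scored as loss of luminescence. The MLSMR collection was tested on cells seeded in medium containing 10% Nu serum, with a 24 hr compound exposure preceded by 12 hours of culture.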
# Numbers without * were called inactive; ? = inconclusive; . = no result shown. Calls come from the whole dose curve; as a rule, active = well fitted curve in the direction sought with a large enough effect; inconclusive = small, poorly fitted or top-dose-only effect, or another doubt; inactive = no such curve, though single readings can be large; an effect the other way counts as inactive or inconclusive. Potency is the fitted concentration of half-maximal effect.
SMILES,GLP1R ag,GLP-1R inv ag,BRCA1 expr act,HEK293 tox
CNC(=O)C(=O)NCC1OCCN1S(=O)(=O)c1ccc(C)cc1 (stereo not drawn),-28.2%,4.2%,-4.7%,5.6%
CC(C)(C)c1cc(NC(=O)COc2ccc(Br)cc2)n(-c2ccccc2)n1,4.8%,8.91µM*,32.2%,-14.5%
CC1=C(c2ccc(C)c(C)c2)S(=O)(=O)N=C1N1CCC(C(=O)N2CCCCC2)CC1,.,-6.8%,.,-9.3%
Cc1ccc2nc(CO)[nH]c2c1,.,.,4.9%,.
COCCNc1c(-c2ccc(OC)c(OC)c2)nc2ccc(Cl)cn12,11.0%,0.4%,5.9%,4.8%
CC(=O)C1=C(c2ccccc2)N(C(C)=O)n2c(nnc2C2CCCCC2)S1,.,12.6µM*,.,-1.1%
Cc1nnc(NCc2ccco2)s1,-6.1%,29.8%,0.9%,0.0%
CCC(=O)c1ccc(OCc2ccccc2)c(OC)c1,21.6%,-8.4%,6.31µM*,6.3%
COc1ccc(-c2nc(NC(=O)c3[nH]c(C)c(C(C)=O)c3C)sc2C)cc1,6.7%,12.6µM*,-79.9%,-1.6%
Oc1[nH]c2c(Cl)cc(Cl)cc2c1N=NC(=S)NCC1CCCO1 (stereo not drawn),10.7%,?,-59.4%,3.98µM*
CN(C)C(=O)c1ccc(COc2ccccc2Br)o1,28.7%,8.1%,10µM*,-2.7%
Cc1cc(/C=N/Nc2ncnc(N)c2[N+](=O)[O-])c(C)n1-c1ccccc1,-6.0%,2.24µM*,-80.7%,?
CC(C)CCOCc1nc2sc3c(c2c(=O)[nH]1)CCC(C)C3 (stereo not drawn),-6.4%,0.0%,12.6µM*,-9.2%
COc1ccccc1N(CC(=O)N1CCN(Cc2ccccc2)CC1)S(=O)(=O)c1ccccc1,14.0%,-1.2%,-6.3%,-28.3%
CCOCCCN1C(=O)CN(C2CCCCCC2)C(=O)C1c1ccc(OC(C)C)c(OC)c1 (stereo not drawn),.,10.3%,.,-4.8%
CC[C@@H]1OC(=O)C[C@H](O)[C@@H](C)[C@@H](O[C@H]2O[C@@H](C)[C@H](O[C@@H]3C[C@](C)(O)[C@H](O)[C@@H](C)O3)[C@@H](N(C)C)[C@@H]2O)[C@@H](C=O)C[C@@H](C)C(=O)/C=C/C(C)=C[C@@H]1CO[C@H]1O[C@@H](C)[C@H](O)[C@H](OC)[C@@H]1OC,1.1%,.,.,.
N#C/C(C(=O)N1CCCCC1)=C1\Nc2ccccc2S1,-13.7%,10.7%,8.91µM*,-15.1%
COc1cccc(/C=N/NC(=O)C(=O)N/N=C/c2cccc(OC)c2O)c1O,-0.1%,-7.1%,-15.3%,1.5%
CCCOc1cc(C)c(Cl)cc1S(=O)(=O)N(CC)CC,-0.2%,2.51µM*,-9.9%,0.5%
COc1cc2c(NC3CCN(C)CC3)nc(N3CCCN(C)CC3)nc2cc1OCC1CCNCC1,.,.,-7.7%,.
CC1CC1C(=O)OCC(=O)N(C)CC(=O)Nc1ccc(F)cc1 (stereo not drawn),-2.4%,8.2%,0.0%,-14.3%
Nc1ccc2c(c1Br)Cc1ccccc1-2,10.8%,0.9%,74.9%,11.8%
COc1ccc(-c2cn3cccnc3n2)cc1Br,16.8%,136.1%,11.2µM*,0.1%
CCN(CC)CCCN=Cc1c(O)n(Cc2ccccc2)c(=O)c2ccccc12,14.2%,12.6µM*,-23.0%,-9.7%
Cc1cc(/C=N/NC(=O)c2ccncc2)c(C)n1-c1ccccc1,10.2%,-18.7%,7.94µM*,-5.4%
SMILES,GLP1R ag,GLP-1R inv ag,BRCA1 expr act,HEK293 tox
COCCNC(=O)c1c(C)oc2nc(C)nc(N3CCOCC3)c12,.,2.1%,.,-1.2%
CC(C)(O)C#Cc1ccc(C(=O)NC2CCCCC2)s1,5.5%,?,11.2µM*,-15.9%
COc1cc(OC)c(NS(=O)(=O)c2c(C(=O)N3CCC(C)CC3)c(C)n(C)c2C)cc1Cl,.,9.5%,.,0.3%
CN(C)c1ccc(-c2ccnc3c2CC(C)(C(=O)Nc2ccc(Cl)c(C(F)(F)F)c2)O3)cc1 (stereo not drawn),-4.6%,?,-57.1%,-6.7%
COc1ccccc1/C=C/C1(C(=O)NC2CCCC2)CC(=O)N1c1ccccc1 (stereo not drawn),8.1%,3.16µM*,-57.8%,-21.4%
CCCCCCc1ccc(N2C[C@H](CCCCC)[C@@H](CC(=O)NCc3ccccc3)C2=O)cc1,-4.2%,4.47µM*,-23.1%,5.9%
CCOC(=O)C(C)Sc1nnc2cc(C)c3ccccc3n12 (stereo not drawn),.,9.1%,.,-12.0%
